Hit rate of the full screen: of about 52,000 sequences, about 3,800 (7.3%) were called active. Rule as the data show it: active = GI50 up to about 1.1 µM and inactive = higher. The list is a sample of the results. Entries with a potency or affinity are not part of this list.
Each substance was assayed on HOP-92.

Point of comparison: CISPLATIN, CHEMBL11359, GI50 3.74 µM. Against it:
- [Bis(aminomethyl)diethylsilane]tetrachloroplatinum(IV), CHEMBL2146203 — within 1.5-fold, 4.25 µM
- [Bis(aminomethyl)dimethylsilane]dichloroplatinum (II), CHEMBL2146201 — 7.9-fold higher, 29.4 µM
- [Bis(aminomethyl)pentamethylenesilane]dichloropaltinum(II), CHEMBL2146202 — 11-fold higher, 40.4 µM
- [Bis(aminomethyl)dimethylsilane]tetrachloroplatinum(IV), CHEMBL2146190 — 3.9-fold higher, 14.4 µM
- [Bis(aminomethyl)tetramethylenesilane]dichloropaltinum(II), CHEMBL2146205 — 7.6-fold higher, 28.4 µM
- mu-(1,7-nanodiamine-N,N')bis-(cis-aminedichloroplatimum (II)), CHEMBL2146215 — 11-fold higher, 41.8 µM
- cis-Bis[[(trimethylsilyl)methyl]amino]tetrachloroplatinum(IV), CHEMBL2146191 — within 1.5-fold, 3.11 µM
- [Bis(aminomethyl)pentamethylenesilane]tetrachloropaltinum(IV), CHEMBL2146204 — 6.5-fold higher, 24.2 µM
- [Bis(aminomethyl)ethylmethylsilane]tetrachloroplatinum(IV), CHEMBL2146192 — 5.7-fold higher, 21.3 µM
- [Bis(aminomethyl)tetramethylenesilane]tetrachloropaltinum(IV), CHEMBL2146189 — 5.7-fold higher, 21.5 µM
